Active and inactive are the calls of the source. How the calls were made is not given here.
These compounds were tested against Pantothenate synthetase (Mycobacterium tuberculosis (strain ATCC 25618 / H37Rv)) (UniProt P9WIL5) (assay: Recombinant Mtb pantothenate synthetase (PanC) inhibitors, coupled enzyme, confirmatory (AID 375;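 further: 0% = full reaction with vehicle and 100% = no enzyme background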)). Details: coupled enzyme assay; at 10 µM, active compounds read high.
Chain of Pantothenate synthetase (Mycobacterium tuberculosis (strain ATCC 25618 / H37Rv)) (P9WIL5 whole entry, looked up): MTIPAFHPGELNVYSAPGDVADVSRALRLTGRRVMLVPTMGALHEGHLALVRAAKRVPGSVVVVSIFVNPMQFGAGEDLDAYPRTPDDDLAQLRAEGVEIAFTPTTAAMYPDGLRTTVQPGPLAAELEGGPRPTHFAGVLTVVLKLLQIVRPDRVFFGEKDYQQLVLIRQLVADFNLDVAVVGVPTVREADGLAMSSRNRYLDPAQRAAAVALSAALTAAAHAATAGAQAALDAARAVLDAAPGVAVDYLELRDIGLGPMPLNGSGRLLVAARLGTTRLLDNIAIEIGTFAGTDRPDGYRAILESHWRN

| Structure (SMILES) | inhibition |
| --- | --- |
| CCC(C)NC(=O)CCNS(=O)(=O)c1ccc(Br)cc1 (stereo not given) | 0% (inactive) |
| COCC(=O)N(Cc1ccc(OC)cc1)Cc1nc2ccccc2c(=O)[nH]1 | 0% (inactive) |
| Cc1cccc(N(C)C(=O)c2cc3cc4ccc(C)cc4nc3o2)c1 | 0% (inactive) |
| CCOC(=O)c1cc2sccc2n1CC(=O)Nc1ccc(OC)cc1OC | 0% (inactive) |
| CCC(=O)Oc1ccc2c(C)cc(=O)oc2c1C | 2% (inactive) |
| CCc1nc(SCC(=O)NCc2ccco2)c2c3c(sc2n1)CCCC3 | 4% (inactive) |
| COc1ccc(C2C3=C(CC(C)(C)CC3=O)Oc3ncn4nc(-c5cccnc5)nc4c32)cc1 (stereo not given) | 0% (inactive) |
| CCOC(=O)N1CCN(c2c(NCC3CCN(Cc4cccc(C)c4)CC3)c(=O)c2=O)CC1 | 4% (inactive) |
| CCOC(=O)c1cc2ccc(OC)c(OC)c2c(=O)s1 | 0% (inactive) |
| O=C(OCCN(CCOC(=O)c1ccncc1)S(=O)(=O)c1cccs1)c1ccncc1 | 0% (inactive) |
| CCOC(=O)c1cccc(NC(=O)CS(=O)(=O)Cc2nc(-c3cccc(OC)c3)oc2C)c1 | 0% (inactive) |
| CC(=O)Nc1ccc(NC(=O)C(C)Oc2ccccc2F)cc1 (stereo not given) | 0% (inactive) |
| CCn1c(SCc2nc(-c3cccs3)no2)nnc1-c1c[nH]c2ccccc12 | 0% (inactive) |
| Cc1cnc(NC(=O)C2=C(O)c3ccccc3S(=O)(=O)N2C)s1 | 0% (inactive) |
| CCc1cccc(NC(=O)CN(C)S(=O)(=O)c2cccc3nsnc23)c1 | 12% (inactive) |
| CCOC(=O)N1CCN(C(=O)Nc2ccc(Cl)cc2)CC1 | 0% (inactive) |
| CCn1c(Cc2ccccc2)nnc1SCC(=O)Nc1cc(C)on1 | 0% (inactive) |
| CCSc1nnc(N2C(=O)CC(c3ccsc3)C3=C2CC(C)(C)CC3=O)s1 (stereo not given) | 0% (inactive) |
| CSc1nnc2c3ccccc3n(CCc3ccccc3)c2n1 | 0% (inactive) |
| O=C(CC(Cc1ccccc1)C(=O)O)NCCc1ccc2c(c1)OCO2 (stereo not given) | 1% (inactive) |

| Structure (SMILES) | inhibition |
| --- | --- |
| O=C(Cn1cnc2c(oc3ccccc32)c1=O)N1CCN(c2ccccc2)CC1 | 1% (inactive) |
| COc1ccc(CN(CC(=O)NCC2CCCO2)C(=O)CNS(=O)(=O)c2ccc(C)cc2)cc1 (stereo not given) | 9% (inactive) |
| O=C(CN1C(=O)c2cccc3cccc1c23)NCC1CCCO1 (stereo not given) | 5% (inactive) |
| CCc1nc(NCCCN2CCOCC2)c2oc3ccccc3c2n1 | 2% (inactive) |
| C=C(C)CSc1nnc(-c2cccc(S(=O)(=O)N(C)C)c2)n1-c1cc(OC)ccc1OC | 1% (inactive) |
| CCOC(=O)c1ccc(S(=O)(=O)NC2CCCCCCC2)n1C | 0% (inactive) |
| COc1ccc(S(=O)(=O)N2CCC(C(=O)NCc3ccco3)CC2)cc1 | 2% (inactive) |
| CCc1nc(N)c(C#N)c(-c2ccncc2)c1C | 0% (inactive) |
| COc1ccccc1C(=O)Nc1ccccc1C(=O)N1CCCC1 | 1% (inactive) |
| Cc1nc2ccccc2cc1O | 0% (inactive) |
| Cc1c(C(=O)N2CCN(c3ccccc3)CC2)sc2ncnc(N3CCN(c4ccccc4)CC3)c12 | 0% (inactive) |
| COCC(=O)Nc1sc2c(c1C(=O)OC)CCC(C)C2 (stereo not given) | 6% (inactive) |
| COC(=O)Cn1c(CN2CCN(c3ccccc3F)CC2)nc2c1c(=O)n(C)c(=O)n2C | 0% (inactive) |
| CCN(CC)c1ccc(/C=N/n2nnnc2N)c(O)c1 | 6% (inactive) |
| O=C(CSc1nc2ccccc2nc1SCC(=O)N1CCOCC1)N1CCOCC1 | 0% (inactive) |
| COc1cccc(Nc2cc(C)nc3ccccc23)c1 | 1% (inactive) |
| Cc1nnc(NS(=O)(=O)c2ccc(N)cc2)s1 | 0% (inactive) |
| Cc1ccccc1OCCCN1C(=O)C(=O)c2cccc(C)c21 | 0% (inactive) |
| CCOC(=O)N1CCN(c2c(NCCN(C)Cc3ccccc3)c(=O)c2=O)CC1 | 0% (inactive) |
| CNC(=O)CSc1nnc(-c2cccc(S(=O)(=O)N3CCOCC3)c2)n1-c1ccc(F)cc1 | 0% (inactive) |

— PubChem BioAssay
